Experimental findings from PubChem BioAssay (NCI) are described below.

Compounds without any hit were thinned out: in the full panel of roughly 83,000, 20% have a hit.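 Compound tested at a single concentration for 48 hours in 96-well plates; a percent growth value below 10 was scored as active.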 Unmarked numbers belong to inactive results. Activity calls are given as the source filed them.

Test systems include SK-MEL-2 melanoma; EKVX NSCLC; SN12C renal; UO-31 renal; TK-10 renal; ACHN renal; CAKI-1 renal; CCRF-CEM leukemia; MOLT-4 leukemia; A498 renal.
Test in all cases: NCI-60 one-dose screen, 48 h (100 = growth as untreated, 0 = no growth, -100 = all killed)
What all share (settings): 10 µM unless noted

Turning to `COC(=O)[C@@]1(C)CC[C@]2(C)CC[C@]3(C)C4=CC=C5C(=CC(=O)C(O)=C5C)[C@]4(C)[C@@H](O)C[C@@]3(C)[C@@H]2C1`, the growth in the test with SK-MEL-2 melanoma is 43.5%; in the test with EKVX NSCLC it was 51%; in the test with SN12C renal, 9.92% (active); in the test with UO-31 renal, -56.6% (active); in the test on TK-10 renal it was 18.4%; with ACHN renal, -49.9% (active). The growth is 9.58% (active) with CAKI-1 renal, -2.39% (active) in the test on CCRF-CEM leukemia and -20% (active) in the test with MOLT-4 leukemia.

Regarding `Fc1cccc(-c2nc(-c3c[nH]c4ncccc34)cs2)c1`, the growth is 117% [100 µM] with SK-MEL-2 melanoma; 28.6% [100 µM] in the test on EKVX NSCLC; 62.7% [100 µM] in the test with SN12C renal; 61.1% [100 µM] in the test on UO-31 renal; 18% [100 µM] in the test on TK-10 renal; 22% [100 µM] with ACHN renal. The figures for the growth in the test on CAKI-1 renal, in the test with CCRF-CEM leukemia and in the test with MOLT-4 leukemia were -11.1% [100 µM] (active), 72% [100 µM] and 71.8% [100 µM], respectively.

Take `COc1ccc(C2[C@@H](c3ccccc3)C(=O)N2c2cc(OC)c(OC)c(OC)c2)cc1F` (stereo partly drawn): the growth with SK-MEL-2 melanoma was 2.73% (active); in the test with EKVX NSCLC, 34.7%; in the test with SN12C renal, 32.6%; in the test on UO-31 renal it was 38%; with TK-10 renal, 43.7%; in the test with ACHN renal, 34.2%. Besides, the growth in the test on CAKI-1 renal was 30.8%; in the test on CCRF-CEM leukemia it was 6.85% (active); in the test on MOLT-4 leukemia it was 5.7% (active).

For the molecule `COCCn1cc(-c2csc(-c3c[nH]c4ccccc34)n2)c2cccnc21`, the growth in the test on SK-MEL-2 melanoma was 18.3%; in the test on EKVX NSCLC, 31.8%; in the test with SN12C renal it was 64.3%; with UO-31 renal it was 44%; in the test on TK-10 renal it was 34.9%; in the test on ACHN renal, 49.6%. In addition, the growth in the test with CAKI-1 renal is 56.2%; in the test on CCRF-CEM leukemia it was 36.7%; in the test with MOLT-4 leukemia it was 25.7%.

With `COC(=O)c1c2c(c(C)[n+]([O-])c1C)C(=O)C(NCc1ccccc1)=CC2=O`, the growth was 23.6% with SK-MEL-2 melanoma; 34% in the test with EKVX NSCLC; 2.86% (active) with SN12C renal; 42.1% in the test on UO-31 renal; 113% in the test on TK-10 renal; 22.3% in the test on CAKI-1 renal. Moreover, the growth in the test on A498 renal is 98.6%; with CCRF-CEM leukemia, 21.9%; in the test on MOLT-4 leukemia it was 16.4%.

On to `Brc1ccc(Nc2nc(Nc3cnc4ccccc4c3)c3[nH]cnc3n2)cc1`, for which the growth is 78.2% in the test with SK-MEL-2 melanoma; 40.3% with EKVX NSCLC; 88.3% with SN12C renal; 70.3% with UO-31 renal; 113% in the test on TK-10 renal; 77.5% in the test with ACHN renal. Further, the growth in the test on CAKI-1 renal is 82.9%; in the test on CCRF-CEM leukemia, 60.6%; with MOLT-4 leukemia it was 78.3%.

As to `O=C(NNc1nc2cc(F)ccc2n2c(CN3CCOCC3)ccc12)c1ccccc1`, the growth was 34.6% with SK-MEL-2 melanoma; 14.2% with EKVX NSCLC; 10.1% with SN12C renal; 12.1% in the test with UO-31 renal; 46% with TK-10 renal; 8.05% (active) in the test on ACHN renal. Further, the growth in the test with CAKI-1 renal was 7.45% (active); in the test on A498 renal it was -22.4% (active); in the test with CCRF-CEM leukemia, 3.36% (active); with MOLT-4 leukemia it was 2.3% (active).

For the molecule `N=C(N)c1ccc(-c2ccc(-c3cc(Cl)cc(Cl)c3)s2)s1`, the growth was 83.4% with SK-MEL-2 melanoma; -12.2% (active) in the test on EKVX NSCLC; -65.4% (active) with SN12C renal; -40.2% (active) with UO-31 renal; -26.5% (active) in the test on TK-10 renal; -54.2% (active) in the test on ACHN renal. Besides, the growth was 2.68% (active) with CAKI-1 renal, -12.4% (active) in the test with CCRF-CEM leukemia and -41.9% (active) in the test on MOLT-4 leukemia.

On to `C#Cc1cccc(Nc2ncnc3cc(NC(=O)CCl)ccc23)c1`, for which the growth was -61.5% (active) with SK-MEL-2 melanoma; -45.5% (active) with EKVX NSCLC; -78.1% (active) in the test with SN12C renal; -91.5% (active) with UO-31 renal; -91.5% (active) in the test with TK-10 renal; -95.9% (active) in the test with ACHN renal. Moreover, the growth with CAKI-1 renal is -82.4% (active); in the test on CCRF-CEM leukemia it was -19.4% (active); in the test with MOLT-4 leukemia it was -16.4% (active).

As for `CCn1cc(C(=O)N/N=C/c2cccc(F)c2)c(=O)c2cc(F)c(N3CCNC(C)C3)c(F)c21` (stereo not drawn), the growth is 104% in the test with SK-MEL-2 melanoma; 50.7% in the test on EKVX NSCLC; -4.46% (active) in the test on SN12C renal; 20.6% in the test with UO-31 renal; 101% with TK-10 renal; 74.4% in the test with ACHN renal. For the same molecule, the growth is 66.7% with CAKI-1 renal, 99.2% in the test with A498 renal, -47% (active) in the test on CCRF-CEM leukemia and -26% (active) in the test on MOLT-4 leukemia.

For `CCOC(=O)c1nnn(-c2no[n+]([O-])c2-c2ccc(OC)cc2)c1COc1cccc2cccnc12`, the growth with SK-MEL-2 melanoma was 3.57% (active); in the test with EKVX NSCLC, 44.8%; with SN12C renal, 3.95% (active); in the test with UO-31 renal, 34.3%; in the test on TK-10 renal it was 33.2%; in the test on ACHN renal it was 21.8%. In addition, the values for the growth with CAKI-1 renal, in the test with CCRF-CEM leukemia and with MOLT-4 leukemia were 24.1%, 4.84% (active) and 10%, respectively.

Regarding `O=C1C=CC2(O)OC/C(=C\c3ccccc3)C(O)=C2C1=O` (stereo not drawn), the growth in the test on SK-MEL-2 melanoma was 53.4%; in the test with EKVX NSCLC, 54.1%; with SN12C renal it was -30.7% (active); in the test with UO-31 renal it was -91.5% (active); with TK-10 renal, 11.5%; in the test with ACHN renal, -70.5% (active). In addition, the growth in the test on CAKI-1 renal was 10.6%; in the test on CCRF-CEM leukemia it was 2.55% (active); in the test with MOLT-4 leukemia, 7.42% (active).

Consider `O=C1/C(=C/c2ccc(Cl)cc2)CN(C(=O)C(Cl)Cl)C/C1=C\c1ccc(Cl)cc1`, for which the growth is -15% (active) with SK-MEL-2 melanoma; -60% (active) with EKVX NSCLC; -75.7% (active) in the test on SN12C renal; -99.7% (active) in the test on UO-31 renal; -83.7% (active) in the test with TK-10 renal; -100% (active) in the test on ACHN renal. Moreover, the growth in the test on CAKI-1 renal is -71% (active); in the test on CCRF-CEM leukemia, 7% (active); in the test with MOLT-4 leukemia, -12.5% (active).

On to `C[C@@H]1NC(=O)[C@H](Cc2ccccc2)N(Cc2cccnc2)C1=O`, for which the growth in the test with SK-MEL-2 melanoma was 96.7%; in the test with EKVX NSCLC, 109%; with SN12C renal, 93.6%; in the test on UO-31 renal, 89%; in the test on TK-10 renal it was 95%; with CAKI-1 renal, 90.2%. Further, the results for the growth in the test with A498 renal, in the test with CCRF-CEM leukemia and in the test with MOLT-4 leukemia were 63.5%, 109% and 101%, respectively.
